For orientation: AC50 means the concentration giving half of the maximal activity seen. As usually defined, the inhibition is the drop in the measured response relative to a control, in per cent.

Consider eleven compounds from PubChem BioAssay.

Assay [1] is described as follows: growth inhibition of DIPG glioma cells, dose response, cell-based, SU-DIPG-XIII, MIPE4.0, CellTiter-Glo, qHTS (AID 1347061; cut-off not given, nearly all actives have AC50 up to about 37 µM;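 note: cells exposed to compound for 48 hours before readout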). The conditions noted are these: SU-DIPG-XIII viability, CellTiter-Glo ATP luminescence. For orientation: ATP-based viability assays read luminescence as a measure of living cells.
The nature of assay [2]: growth inhibition of DIPG glioma cells, dose response, cell-based, JHH-DIPG-1, MIPE4.0, CellTiter-Glo, qHTS (AID 1347062; cut-off not given, nearly all actives have AC50 up to about 27 µM). The conditions noted are these: JHH-DIPG-1 viability, CellTiter-Glo ATP luminescence.
Assay [3] is described as follows: growth inhibition of DIPG glioma cells, dose response, cell-based, SU-DIPG-IV, MIPE4.0, CellTiter-Glo, qHTS (AID 1347063; cut-off not given, nearly all actives have AC50 up to about 30 µM;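 note: compound exposure lasted 48 hours before the viability readout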). The conditions noted are these: SU-DIPG-IV viability, CellTiter-Glo ATP luminescence.
A short description of assay [4]: growth inhibition of DIPG glioma cells, dose response, cell-based, SU-DIPG-XIII, MIPE5.0, CellTiter-Glo, qHTS (AID 1347064; cut-off not given, nearly all actives have AC50 up to about 23 µM;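 for AC50: cells exposed to compound for 48 hours before the viability read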). The conditions noted are these: SU-DIPG-XIII viability, CellTiter-Glo ATP luminescence.
Assay [5] is described as follows: viability loss in pontine glioma line – cell-based, SU-DIPG-XXV, MIPE5.0, CellTiter-Glo, qHTS, dose response (AID 1347065; cut-off not given, nearly all actives have AC50 up to about 26 µM;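 note: cells exposed to compound for 48 hours before ATP readout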). The conditions noted are these: CellTiter-Glo ATP luminescence.
A short description of assay [6]: SU-DIPG-VI glioma cell viability, MIPE4.0 library, CellTiter-Glo luminescence, qHTS (AID 1347066; cut-off not given, nearly all actives have AC50 up to about 30 µM;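 note: cells exposed to compound for 48 hours before readout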). The note with it: CellTiter-Glo ATP luminescence.
The nature of assay [7]: JHH-DIPG-1 glioma cell viability, MIPE5.0 library, CellTiter-Glo luminescence, qHTS (AID 1347067; cut-off not given, nearly all actives have AC50 up to about 26 µM;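 note: cells exposed to compound for 48 hours before readout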). The conditions noted are these: JHH-DIPG-1 glioma viability, CellTiter-Glo ATP luminescence.
The nature of assay [8]: SU-DIPG-XXV glioma cell viability, MIPE5.0 library, qHTS (AID 1347068; cut-off not given, nearly all actives have IC50 up to about 30 µM). A general note: qHTS replaces the single test concentration by a dilution series.
The nature of assay [9]: polyglutamine-triggered caspase-3 activation inhibitors, cell-based (AID 1583). The note with it: polyglutamine-induced caspase-3 activation, cell assay; stronger effect = higher value;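 tested at 10 µM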.
A short description of assay [10]: LFS_MB_1R medulloblastoma cell growth inhibition, synergistic combos for chromothripsis tumors, cisplatin or BGB combos (AID 1671452).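 Note: cells exposed for 96 hours before readout.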 The conditions noted are these: LFS_MB_1R medulloblastoma cells, stronger effect = higher value.
Assay [11] is described as follows: CRL2098 osteosarcoma cell growth inhibition, synergistic combos for chromothripsis tumors, BGB or cisplatin IC20 combos (AID 1671454).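 Note: cells exposed for 96 h before readout; 0% = vehicle DMSO and 100% = killing by high DMSO.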 The note with it: CRL2098 osteosarcoma cells, drug combinations, stronger effect = higher value.
Assay [12] can be described thus: HD-MB03 medulloblastoma cell growth inhibition, synergistic combos for chromothripsis tumors, BGB or cisplatin IC20 combos (AID 1671455; in the data active = inhibition above about 83%;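 note: 0% = vehicle DMSO and 100% = high DMSO as cytotoxic control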). The note with it: HD-MB03 medulloblastoma cells, stronger effect = higher value.
Assay [13] can be described thus: UWB1.289 ovarian carcinoma cell growth inhibition, synergistic combos for chromothripsis tumors, BGB or cisplatin combos (AID 1671456).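 Note: cells exposed to compound for four days; 0% = vehicle DMSO and 100% = killing by high DMSO.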 The note with it: UWB1.289 ovarian carcinoma cells, stronger effect = higher value.
Assay [14] in a line: LFS_MB_2R medulloblastoma cell growth inhibition, synergistic combos for chromothripsis tumors, cisplatin combos (AID 1671457).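 Note: cells exposed to compound for four days before readout.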 The conditions noted are these: LFS_MB_2R medulloblastoma cells, stronger effect = higher value.
The nature of assay [15]: UWB1.289_BRCA1 ovarian cancer growth, cell-based, BGB or cisplatin combinations (AID 1671459). The conditions noted are these: UWB1.289 BRCA1 ovarian carcinoma, drug combinations, stronger effect = higher value.
The nature of assay [16]: human astrocyte viability loss, single and combined drugs, cytotoxicity control for chromothriptic childhood tumor combination screen, cell-based, BGB or cisplatin IC20 combos (AID 1671460).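 Note: cells exposed to compounds for 96 hours before viability readout; 0% = vehicle and 100% = killing control.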 The conditions noted are these: Human astrocytes, drug combinations, stronger effect = higher value.
Assay [17] can be described thus: growth inhibition of CRL1545 osteosarcoma cells, cell-based, cisplatin and BGB IC20 combos (AID 1671464).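 Note: cells exposed to compound for 96 hours before readout; 0% = vehicle DMSO and 100% = high DMSO killing control.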 The note with it: stronger effect = higher value.
Assay [18] addresses Mitogen-activated protein kinase 7 (Homo sapiens) (UniProt Q13164). The assay can be described thus: ERK5 transactivation activators in reporter cells, primary screen, cell-based, HTS (AID 1508626;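 active = luciferase signal above three times the same-plate solvent-only control wells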;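 note: luciferase driven by Gal4-ERK5 fusion binding five Gal4 sites before minimal TATA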). The note with it: HeLa Gal4-ERK5 transactivation, 18 h, at 5 µM, stronger effect = higher value.
Assay [19] can be described thus: kinase inhibitors against Plasmodium liver-stage infection, cell-based, known kinase inhibitor set, luminescence, hepatoma host viability (AID 624392; call rule not given here;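 note: infected cells incubated roughly two days before readout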). The conditions noted are these: Plasmodium liver stage in hepatoma cells, luciferase luminescence, concentration not given here; liver cell % of control: measured here: host liver cell viability; parasite % of control: stronger effect = lower value.

[20] abbreviates: measured here: combination with BGB IC40, at 0.05 µM.
The mark [21] stands for this setting: measured here: combination with cisplatin, at 0.5 µM.
The mark [22] stands for this setting: measured here: combination with cisplatin, at 5 µM.
Setting [23] is: measured here: combination with BGB at IC20, at 0.5 µM.
Where [24] appears, read: measured here: combination with cisplatin at IC20, at 0.5 µM.
Where [25] appears, read: measured here: combo with BGB at IC20, at 0.5 µM.
[26] abbreviates: measured here: combo with cisplatin at IC20, at 0.5 µM.
The mark [27] stands for this setting: measured here: inhibition with BGB combination, at 0.05 µM.
The mark [28] stands for this setting: measured here: inhibition with cisplatin combination, at 0.05 µM.
The mark [29] stands for this setting: BGB combination, concentration series, at 5 µM.
Where [30] appears, read: cisplatin combination, concentration series, at 5 µM.
Where [31] appears, read: measured here: combo with BGB IC20, at 0.5 µM.
Where [32] appears, read: measured here: combo with cisplatin IC20, at 0.5 µM.
Setting [33] is: measured here: with BGB IC20 combination, at 0.5 µM.
Where [34] appears, read: measured here: with cisplatin IC20 combination, at 0.5 µM.

Where “and” joins values, the source holds several entries; their conditions need not be identical. Identical values can stand only once. Results filed as inconclusive are left out. Calls of active or inactive are those of the source. Cut-off read from the data, not from the text of the source, unless noted: active = inhibition above about 80%; inactive = the rest.

Mitogen-activated protein kinase 7 (Homo sapiens), sequence (Q13164 whole entry, looked up, the tested form may be a part): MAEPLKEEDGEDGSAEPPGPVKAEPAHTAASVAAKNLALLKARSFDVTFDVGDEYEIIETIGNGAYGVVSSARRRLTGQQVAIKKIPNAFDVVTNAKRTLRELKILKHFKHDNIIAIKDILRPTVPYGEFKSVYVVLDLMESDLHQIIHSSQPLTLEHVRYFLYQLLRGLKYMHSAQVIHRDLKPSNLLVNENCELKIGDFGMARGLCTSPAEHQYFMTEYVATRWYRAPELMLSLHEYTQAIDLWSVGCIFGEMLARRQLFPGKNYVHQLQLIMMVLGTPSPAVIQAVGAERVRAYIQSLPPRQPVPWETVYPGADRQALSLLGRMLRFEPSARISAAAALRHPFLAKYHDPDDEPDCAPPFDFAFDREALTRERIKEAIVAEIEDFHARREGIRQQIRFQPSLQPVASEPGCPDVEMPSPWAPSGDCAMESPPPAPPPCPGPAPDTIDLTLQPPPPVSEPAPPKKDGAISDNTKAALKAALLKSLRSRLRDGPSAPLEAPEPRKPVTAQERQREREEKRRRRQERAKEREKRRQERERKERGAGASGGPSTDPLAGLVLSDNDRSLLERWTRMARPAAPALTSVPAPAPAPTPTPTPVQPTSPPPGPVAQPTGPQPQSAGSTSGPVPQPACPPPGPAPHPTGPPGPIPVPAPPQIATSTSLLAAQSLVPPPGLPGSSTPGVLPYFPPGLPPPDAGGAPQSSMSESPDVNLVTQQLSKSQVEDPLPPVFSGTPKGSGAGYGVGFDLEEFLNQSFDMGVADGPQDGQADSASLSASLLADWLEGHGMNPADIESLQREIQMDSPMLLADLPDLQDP

For the compound `C[C@@H](N)C1CCC(C(=O)Nc2ccncc2)CC1` (stereo partly drawn), the result in assay [1], in assay [2], in assay [3], in assay [4], in assay [5] and in [6] was inactive. The compound was classed as inactive in [7] and in assay [8].

Turning to `CCOC(=O)C(C)Oc1cccc2c(=O)n(CC(=O)Nc3ccc4c(c3)OCCO4)ccc12` (stereo not drawn), the result in [1], in [2], in assay [3], in assay [7] and in assay [8] was inactive. Further, the AC50 in [4] is 20.9 µM (active).

As for `Oc1cc(O)cc(/C=C/c2ccc(O)c(O)c2)c1`, the call in assay [1] and in assay [8] was inactive. In addition, the AC50 was 20.9 µM (active) in [4] and 16.6 µM (active) in assay [7].

Turning to `O=C(O)Cc1cccc(OCCCN(Cc2cccc(C(F)(F)F)c2Cl)CC(c2ccccc2)c2ccccc2)c1`, the call in assay [2] was inactive. The AC50 in assay [3] and in assay [5] was 20.9 µM (active) throughout.

With `N.N.O=C(O)C1(C(=O)O)CCC1.[Pt]`, the inhibition in [9] is -4.65%; in assay [10] (at 0.5 µM), -35.7% (inactive) and -31.6% (inactive); in assay [10] (setting [20]), -53% and -34.9%; in [10] (setting [21]), -6.08% and -36.3%; in assay [10] (setting [22]), -14.9% and -37.2%; in assay [11] (at 0.5 µM), -63.4% (inactive) and -87.5% (inactive). Moreover, the inhibition in [11] (setting [23]) was -18.4% and -56.5%; in [11] (setting [24]), -78.6% and -134%; in assay [12] (at 0.5 µM), -1.12% (inactive) and -17.2% (inactive); in [12] (setting [25]), 0.288% and -20.6%; in assay [12] (setting [26]), 4.09% and -19.6%; in [13] (at 0.5 µM), -2.74% (inactive) and -5.32% (inactive). Also, the inhibition was 42.2% and -5.66% in assay [13] (setting [27]); -17.5% and -30.7% in [13] (setting [28]); -25.7% (inactive) and -8.57% (inactive) in assay [14] (at 0.5 µM); -29.8% and -25.9% in assay [14] (setting [21]); -19% and -16.7% in [14] (setting [22]); 2.03% and 5.93% in assay [15] (setting [29]). Besides, the inhibition is -15.7% (inactive) and -7.62% (inactive) in assay [15] (at 0.5 µM); 29.9% and 24.6% in assay [15] (setting [30]); -6.9% (inactive) and 14.2% (inactive) in assay [16] (at 0.5 µM); -5.7% and 11.6% in assay [16] (setting [31]); -6.14% and 19.2% in assay [16] (setting [32]); -31.3% (inactive) and -52.7% (inactive) in assay [17] (at 0.5 µM). Further, the inhibition in assay [17] (setting [33]) is -4.25% and -43.2%; in assay [17] (setting [34]), -44.9% and -60%; in [17] (single agent, at 0.05 µM) it was -23.7% and -50.6%; in [17] (single agent, at 5 µM) it was 3.56% and 6.67%.

For the compound `Oc1cc2c(cc1O)C(c1ccccc1)CNCC2` (stereo not drawn), the luciferase signal in [18] was 44 AU (inactive).

For the compound `Cn1cc(C2=C(c3ccc(Cl)cc3Cl)C(=O)NC2=O)c2ccccc21`, in assay [19], the liver cell % of control was 105% and 92.9% and 90.2%; the parasite % of control was 19.2% (inactive) and 24.2% (inactive) and 47.4% (inactive).

Regarding `CCSC(=N)N`, the luciferase signal in assay [18] is 16 AU (inactive).

Consider `Brc1c(Br)c(Br)c2n[nH]nc2c1Br`, for which, in [19], the liver cell % of control was 96.1% and the parasite % of control is 91.6% (inactive).

For `O=C(Nc1ccncc1)c1cc([N+](=O)[O-])ccc1Cl`, the inhibition is -23.9% (inactive) in assay [10] (at 0.5 µM); -37.5% in assay [10] (setting [20]); -9.6% in assay [10] (setting [21]); 54.5% in [10] (setting [22]); -65.5% (inactive) in [11] (at 0.5 µM); -72.7% in [11] (setting [23]). In addition, the inhibition in assay [11] (setting [24]) is -82.6%; in assay [12] (at 0.5 µM), -11.5% (inactive); in assay [12] (setting [25]) it was -10.4%; in assay [12] (setting [26]), -13.5%; in [13] (at 0.5 µM) it was -6.23% (inactive); in assay [13] (setting [27]) it was -27.4%. Also, the inhibition is -17% in assay [13] (setting [28]); -23.4% (inactive) in assay [14] (at 0.5 µM); -14.6% in assay [14] (setting [21]); -37.5% in [14] (setting [22]); -19.1% in assay [15] (setting [29]); -17.7% (inactive) in [15] (at 0.5 µM). For the same compound, the inhibition in [15] (setting [30]) is -9.35%; in assay [16] (at 0.5 µM), -9.91% (inactive); in assay [16] (setting [31]) it was 0.843%; in assay [16] (setting [32]), -18.4%; in assay [17] (at 0.5 µM) it was 6.35% (inactive); in [17] (setting [33]) it was -12.9%. For the same compound, the inhibition in assay [17] (setting [34]) is 14.6%; in [17] (single agent, at 0.05 µM), -34.7%; in [17] (single agent, at 5 µM) it was -4.08%.

With `CN1CCc2cccc3c2[C@H]1Cc1ccc(O)c(O)c1-3`, in assay [18], the luciferase signal was 48 AU (inactive).
